# Measured values reported in PubChem BioAssay (NCI).
# Compounds without any hit were thinned out: in the full panel of roughly 79,000, 15% have a hit. Values without a mark were called inactive. The source made the active and inactive calls. Rule as the data show it: active = growth inhibition above about 70%; inactive = the rest.
# Tests used:
# [1] = NCI Yeast Anticancer Drug Screen. Data for the rad52 strain (AID 147);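 also: 0% = growth of vehicle-treated control cultures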; conditions: S. cerevisiae rad52 mutant growth inhibition, stronger effect = higher value
# Method in brief: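 Inhibition of yeast growth, referenced to vehicle controls, was the measured output for a strain with defective DNA damage repair.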
# [2] = NCI Yeast Anticancer Drug Screen. Data for the wt1 strain (AID 149);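 also: 0% = growth of vehicle-treated wt1 cultures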; conditions: S. cerevisiae wt1 strain (SPY 50644) growth inhibition, stronger effect = higher value
# Method in brief: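 wt1 yeast, compound-treated; % growth inhibition vs vehicle control.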
# [3] = NCI Yeast Anticancer Drug Screen. Data for the rad50EPP+ strain (AID 151);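 also: 0% = growth of vehicle-treated control cultures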; conditions: S. cerevisiae rad50 mutant strain, stronger effect = higher value
# Method in brief: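 Genetically defined yeast (rad50EPP+, DNA damage repair alteration) is grown with compound, and inhibition of growth is expressed relative to vehicle-treated controls.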
# [4] = NCI Yeast Anticancer Drug Screen. Data for the rad50 strain (AID 155);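 also: 0% = growth of vehicle-only cultures of the same strain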; conditions: S. cerevisiae rad50 strain growth inhibition, stronger effect = higher value
# Method in brief: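 Genetically altered yeast (DNA repair pathway); compound treatment; growth inhibition vs vehicle ctrl.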
# [5] = NCI Yeast Anticancer Drug Screen. Data for the mec2-1 strain (AID 157); conditions: S. cerevisiae mec2-1 strain, stronger effect = higher value
# Method in brief: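 Each compound was tested on mec2-1 yeast, a strain altered in DNA damage repair or cell cycle control. Growth inhibition is reported relative to vehicle.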
# [6] = NCI Yeast Anticancer Drug Screen. Data for the rad14 strain (AID 159);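 also: 0% = growth of vehicle-treated control cultures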; conditions: S. cerevisiae rad14 strain growth inhibition, stronger effect = higher value
# Method in brief: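 Test compounds were applied to a repair-deficient yeast strain. Its growth was then compared with that of cultures given vehicle alone, and inhibition was expressed relative to those controls.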
# [7] = NCI Yeast Anticancer Drug Screen. Data for the sgs1 mgt1 strain (AID 161);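 also: 0% = growth of cultures given vehicle only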; conditions: S. cerevisiae sgs1 mgt1 strain, stronger effect = higher value
# Method in brief: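 Read-out: growth inhibition vs vehicle controls. Cells: mutant yeast strain deficient in DNA damage repair.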
# [8] = NCI Yeast Anticancer Drug Screen. Data for the CLN2oe strain (AID 163);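 also: 0% = growth of vehicle-only control cultures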; conditions: S. cerevisiae CLN2oe strain, stronger effect = higher value
# Method in brief: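 First, the altered yeast strain was treated with each compound; second, its growth was measured; finally, inhibition was derived by comparison with vehicle controls.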
# [9] = NCI Yeast Anticancer Drug Screen. Data for the cln2 rad14 strain (AID 165);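 also: 0% = growth equal to vehicle treated cultures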; conditions: S. cerevisiae cln2 rad14 strain, stronger effect = higher value
# Method in brief: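 Test compounds were added to cln2 rad14 yeast cultures; inhibition of growth was then determined by comparison with vehicle treatment.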
# [10] = NCI Yeast Anticancer Drug Screen. Data for the bub3 strain (AID 167); conditions: S. cerevisiae bub3 mutant strain, stronger effect = higher value
# Method in brief: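 Yeast carrying a defined mutation is treated with each compound, and growth is compared with that of vehicle-exposed cells to give inhibition.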
# [11] = NCI Yeast Anticancer Drug Screen. Data for the wt2 strain (AID 169);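 also: 0% = growth of vehicle-treated yeast cultures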; conditions: S. cerevisiae wt2 strain growth inhibition, stronger effect = higher value
# Method in brief: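 The panel's yeast strains carry defined changes in DNA repair or cell cycle genes. Each strain is grown with compound, and growth loss is scored relative to vehicle.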
# [12] = NCI Yeast Anticancer Drug Screen. Data for the mlh1 strain (AID 171);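 also: 0% = growth of vehicle-treated control cultures of the same strain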; conditions: S. cerevisiae mlh1 strain growth inhibition, stronger effect = higher value
# Method in brief: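 Inhibition values reflect reduced yeast growth in the presence of compound, referenced to vehicle controls, using a strain chosen for its alteration in DNA repair or cell cycle control.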
# [13] = NCI Yeast Anticancer Drug Screen. Data for the sgs1 strain (AID 173);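 also: 0% = growth of vehicle-only control cultures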; conditions: S. cerevisiae sgs1 mutant, stronger effect = higher value
# Method in brief: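 Vehicle-treated cultures served as reference for growth inhibition of a yeast strain altered in DNA damage repair or cell cycle control after compound exposure.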
# [14] = NCI Yeast Anticancer Drug Screen. Data for the mlh1 rad18 strain (AID 175); conditions: S. cerevisiae mlh1 rad18 strain growth inhibition, stronger effect = higher value
# Method in brief: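 Inhibition values reflect reduced growth of mutant yeast versus vehicle-treated controls following compound exposure; the mutations affect DNA damage repair.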
# [15] = NCI Yeast Anticancer Drug Screen. Data for the rad18 strain (AID 177); conditions: S. cerevisiae rad18 mutant growth inhibition, stronger effect = higher value
# Method in brief: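 Steps: expose repair-mutant yeast to compound; measure growth; express as inhibition relative to vehicle control.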
# [16] = at 5.0 µM (retest, dose inferred, filed as 0.5)
# [17] = at 50.0 µM (retest, dose inferred, filed as 5.0)
smiles,measurement,setting,value
C=C(CCCO)[C@@H]1CC[C@@](C)(O)[C@H]1C,growth inhibition,[1]; at 1.2 µM,-7%
same,growth inhibition,[1]; at 3.7 µM,-9%
same,growth inhibition,[1]; at 11.0 µM,-13%
same,growth inhibition,[1]; at 33.0 µM,-8%
same,growth inhibition,[1]; at 100.0 µM,-12%
same,growth inhibition,[2]; at 1.2 µM,-25%
same,growth inhibition,[2]; at 3.7 µM,-33%
same,growth inhibition,[2]; at 11.0 µM,-29%
same,growth inhibition,[2]; at 33.0 µM,-34%
same,growth inhibition,[2]; at 100.0 µM,-35%
same,growth inhibition,[3]; at 1.2 µM,-38%
same,growth inhibition,[3]; at 3.7 µM,-32%
same,growth inhibition,[3]; at 11.0 µM,-54%
same,growth inhibition,[3]; at 33.0 µM,-38%
same,growth inhibition,[3]; at 100.0 µM,-48%
same,growth inhibition,[4]; at 1.2 µM,-5%
same,growth inhibition,[4]; at 3.7 µM,-7%
same,growth inhibition,[4]; [16],38%
same,growth inhibition,[4]; at 11.0 µM,-16%
same,growth inhibition,[4]; at 33.0 µM,-17%
same,growth inhibition,[4]; [17],90% (active)
same,growth inhibition,[4]; at 50.0 µM,49%
same,growth inhibition,[4]; at 100.0 µM,-33%
same,growth inhibition,[5]; at 1.2 µM,-53%
same,growth inhibition,[5]; at 3.7 µM,-39%
same,growth inhibition,[5]; [16],44%
same,growth inhibition,[5]; at 11.0 µM,-48%
same,growth inhibition,[5]; at 33.0 µM,-41%
same,growth inhibition,[5]; [17],93% (active)
same,growth inhibition,[5]; at 50.0 µM,68.2%
same,growth inhibition,[5]; at 100.0 µM,-34%
same,growth inhibition,[6]; at 1.2 µM,-51%
same,growth inhibition,[6]; at 3.7 µM,-43%
same,growth inhibition,[6]; at 11.0 µM,-37%
same,growth inhibition,[6]; at 33.0 µM,-35%
same,growth inhibition,[6]; at 100.0 µM,-56%
same,growth inhibition,[7]; [16],-1%
same,growth inhibition,[7]; [17],-9%
same,growth inhibition,[7]; at 50.0 µM,55.5%
same,growth inhibition,[8]; at 1.2 µM,-24%
same,growth inhibition,[8]; at 3.7 µM,-13%
same,growth inhibition,[8]; at 11.0 µM,-27%
same,growth inhibition,[8]; at 33.0 µM,-25%
same,growth inhibition,[8]; at 100.0 µM,-35%
same,growth inhibition,[9]; [16],46%
same,growth inhibition,[9]; [17],28%
same,growth inhibition,[9]; at 50.0 µM,9.15%
same,growth inhibition,[10]; at 1.2 µM,-17%
same,growth inhibition,[10]; at 3.7 µM,-6%
same,growth inhibition,[10]; [16],18%
same,growth inhibition,[10]; at 11.0 µM,-12%
same,growth inhibition,[10]; at 33.0 µM,-9%
same,growth inhibition,[10]; [17],-1%
same,growth inhibition,[10]; at 50.0 µM,55.5%
same,growth inhibition,[10]; at 100.0 µM,-12%
same,growth inhibition,[11]; at 1.2 µM,-30%
same,growth inhibition,[11]; at 3.7 µM,-27%
same,growth inhibition,[11]; at 11.0 µM,-33%
same,growth inhibition,[11]; at 33.0 µM,-30%
same,growth inhibition,[11]; at 100.0 µM,-23%
same,growth inhibition,[12]; at 1.2 µM,-20%
same,growth inhibition,[12]; at 3.7 µM,-23%
same,growth inhibition,[12]; at 11.0 µM,-39%
same,growth inhibition,[12]; at 33.0 µM,-31%
same,growth inhibition,[12]; at 100.0 µM,-48%
same,growth inhibition,[13]; at 1.2 µM,-35%
same,growth inhibition,[13]; at 3.7 µM,-28%
same,growth inhibition,[13]; at 11.0 µM,-31%
same,growth inhibition,[13]; at 33.0 µM,-29%
same,growth inhibition,[13]; at 100.0 µM,-39%
same,growth inhibition,[14]; [16],36%
same,growth inhibition,[14]; [17],87% (active)
same,growth inhibition,[14]; at 50.0 µM,43.3%
same,growth inhibition,[15]; at 1.2 µM,-38%
same,growth inhibition,[15]; at 3.7 µM,-38%
same,growth inhibition,[15]; at 11.0 µM,-45%
same,growth inhibition,[15]; at 33.0 µM,-46%
same,growth inhibition,[15]; at 100.0 µM,-66%
